The test system of this test is TYKNU. Put plainly: fractional viability relative to vehicle; TYKNU is a high-grade serous ovarian cancer line; higher = less growth inhibition. Conditions: 72 h, genotype: OPA1 knockout (sgOPA1 #2). An outline of the steps: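 TYKNU control cells or lentiCRISPRv2 knockout derivatives were seeded at 500 cells per well into drug-stamped 384-well plates holding a ~2100-compound library at 2 or 10 μM, in duplicate. Cells were grown at 37 °C in 5% CO2 in RPMI 1640 with 10% FBS, and drug treatment lasted 72 h. Viability was read by Cell Titer Glo luminescence. Duplicate treatment wells were averaged and normalised to duplicate control wells from the same plate position.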

Each structure is given as a SMILES string. Where a name gives a salt, the structure may show the parent alone. The full ranking holds about 2,000 compounds; the median of “fractional viability relative to vehicle” is about 0.92, and the lowest 2% start at about 0.11. The full list was thinned out, with the lowest values kept by preference.

`COc1cc2nc(N3CCN(C(=O)C4CCCO4)CC3)nc(N)c2cc1OC` (configuration not stated) [Terazosin HCl]: the fractional viability stood at 1.14 (2uM) and 1.15 (10uM).
With `O=C(Cc1cccc(OC(F)(F)F)c1)Nc1ccc(CCCCc2nnc(NC(=O)Cc3ccccn3)s2)nn1`, the fractional viability is 0.25 (2uM) and 0.2 (10uM).
For `CC(C)(C)OC(=O)Nc1ccc(-c2cc(C(=O)NCCCCCCC(=O)NO)no2)cc1`, in that order: 0.367 and 0.171.
For `CCOC(=O)c1[nH]c2cc(Cl)ccc2c1C(C(=O)NC(C)(C)C)N(C=O)Cc1ccc(Cl)cc1` (configuration not stated), the fractional viability (2uM) was 0.864 and the fractional viability (10uM) is 0.464.
For the compound `CCOc1cc(C(C)(C)C)ccc1C1=N[C@@](C)(c2ccc(Cl)cc2)[C@@](C)(c2ccc(Cl)cc2)N1C(=O)N1CCN(CCCS(C)(=O)=O)CC1`, the fractional viability came out at 0.49 (2uM) and 0.469 (10uM).
As to `CC(C=CC(=O)NO)=CC(C)C(=O)c1ccc(N(C)C)cc1` (stereo not drawn) [Trichostatin A (TSA)], the fractional viability (2uM) turned out to be 0.335 and the fractional viability (10uM) turned out to be 0.298.
In the same order, the values of `Cc1ccc(C(=O)Nc2ccc(CN3CCN(C)CC3)c(C(F)(F)F)c2)cc1C#Cc1cnc2[nH]ncc2c1` are 0.589 and 0.115.
Take `CC(=O)[C@@]1(O)CC[C@H]2[C@@H]3CCC4=CC(=O)CCC4=C3[C@@H](c3ccc(N(C)C)cc3)C[C@@]21C` [Ulipristal]: the fractional viability (2uM) was 0.841 and the fractional viability (10uM) was determined as 1.07.
As to `Cc1cc(Nc2ccc(NC(=O)c3ccc(Nc4ccnc5ccccc45)cc3)cc2)nc(N)n1`, the fractional viability turned out to be 0.043 (2uM) and 0.0318 (10uM).
Regarding `COc1ccc(CCc2nc3cc(-c4c(C)noc4C)ccc3n2C[C@H](C)N2CCOCC2)cc1Cl`, the fractional viability is 0.813 (2uM) and 0.639 (10uM).
Regarding `NC[C@@](O)(c1ccc(Cl)cc1)c1ccc(-c2cn[nH]c2)cc1`, the fractional viability runs as follows: (2uM) 0.858; (10uM) 0.87.
`COc1ccc(-c2ccc3ncc4c(c3c2)n(-c2ccc(N3CCNCC3)c(C(F)(F)F)c2)c(=O)n4C)cn1`: the fractional viability by setting is: (2uM) 0.111; (10uM) 0.0546.
`CCCCN1CCCC[C@H]1C(=O)Nc1c(C)cccc1C` [Levobupivacaine HCl]: the fractional viability runs as follows: (2uM) 1.06; (10uM) 0.949.
On to `NC(=O)c1cccc2[nH]c(-c3ccc(C4CCCN4)cc3F)nc12` (configuration not stated), for which the fractional viability by setting is: (2uM) 0.735; (10uM) 0.788.
As to `Cc1[nH]c(/C=C2\C(=O)Nc3ccc(S(=O)(=O)N(C)c4cccc(Cl)c4)cc32)c(C)c1C(=O)N1CCN(C)CC1`, the fractional viability runs as follows: (2uM) 1.37; (10uM) 0.133.
With `CC(C)[C@H](N)C(=O)OCC(CO)OCn1cnc2c(=O)[nH]c(N)nc21` (some centres not stated) [Valganciclovir HCl], the fractional viability by setting is: (2uM) 0.846; (10uM) 0.832.
Turning to `COc1cc(-c2ncn(/C=C\C(=O)OC(C)C)n2)cc(C(F)(F)F)c1`, the fractional viability runs as follows: (2uM) 0.22; (10uM) 0.259.
For `NC(=O)N/N=C/c1ccc([N+](=O)[O-])o1` [Nitrofural], the fractional viability was found to be 1.55 (2uM) and 1.47 (10uM).
Regarding `CC(C)NCCCn1c(Sc2cc3c(cc2I)OCO3)nc2c(N)ncnc21`, the fractional viability reads like this: (2uM) 0.428; (10uM) 0.48.
Consider `C=CC(=O)Nc1cccc(Oc2nc(Nc3ccc(N4CCN(C)CC4)cc3)ncc2Cl)c1`, for which the fractional viability reads like this: (2uM) 0.825; (10uM) 0.5.
In the case of `CNC(=O)c1cc(Oc2ccc3nc(N[C@@H]4CCCC[C@H]4O)sc3c2)ccn1`, the fractional viability is, setting by setting: (2uM) 0.831; (10uM) 0.74.
Compound `C[C@H](NC(=O)/C(C#N)=C/c1cccc(Br)n1)c1ccccc1` had a fractional viability (2uM) of 0.867 and a fractional viability (10uM) of 0.0926.
Consider `COc1ccc([C@H]2CNC(=O)C2)cc1OC1CCCC1` [S- (+)-Rolipram], for which the fractional viability was 1.2 (2uM) and 1.04 (10uM).
Consider `C=C1C(=O)O[C@H]2[C@H]1CC/C(C)=C/CC[C@@]1(C)O[C@@H]21` [(-)-Parthenolide], for which the fractional viability by setting is: (2uM) 0.557; (10uM) 0.0743.
With `CS(=O)(=O)c1ccc(-c2nnc(/C=C/c3nnc(-c4ccc(C#N)cc4)o3)n2-c2ccccc2Cl)nc1`, the fractional viability turned out to be 1.11 (2uM) and 1.03 (10uM).
In the same order, the values of `Cc1c(CN2CCN(C(=O)[C@H](C)O)CC2)sc2c(N3CCOCC3)nc(-c3cnc(N)nc3)nc12` are 0.392 and 0.376.
`CN1CCN(Cc2ccc(Nc3ncc(Cl)c(Nc4ccccc4S(=O)(=O)N(C)C)n3)cc2)CC1`: the fractional viability (2uM) came out at 0.451 and the fractional viability (10uM) was found to be 0.421.
On to `CNc1nc(Nc2cn(C(C)(C)C#N)nc2C)ncc1C(F)(F)F`, for which the fractional viability (2uM) was 0.801 and the fractional viability (10uM) came to 0.885.
For `COc1cc(/C=C/C(=O)N2CCN(CC(=O)N3CCCC3)CC2)cc(OC)c1OC` [Cinepazide maleate], in that order: 0.929 and 0.991.
In the same order, the values of `CC[C@@]1(O)C(=O)OCc2c1cc1n(c2=O)Cc2cc3cc(O)ccc3nc2-1` [(S)-10-Hydroxycamptothecin] are 0.179 and 0.157.
As for `c1cc(-c2cnn3cc(-c4ccc(N5CCNCC5)cc4)cnc23)c2cccnc2c1`, the fractional viability runs as follows: (2uM) 0.104; (10uM) 0.0761.
Regarding `CCc1ccc(OCc2ccccc2C(=O)Nc2ccc3nc(C)cc(N)c3c2)cc1`, the fractional viability is 0.16 (2uM) and 0.0251 (10uM).
In the same order, the values of `O=C1NCCCc2c1oc1ccc(O)cc21` are 1.1 and 1.15.
Regarding `O=C(O)c1cc(=O)c2ccccc2o1` [Chromocarb], the fractional viability by setting is: (2uM) 0.872; (10uM) 0.816.
Turning to `C=C1C(=O)O[C@@H]2/C=C(\C)CC/C=C(\C)CC[C@@H]12` [Costunolide], the fractional viability runs as follows: (2uM) 1.15; (10uM) 0.522.
With `CC(C)C[C@H](NC(=O)[C@H](CCc1ccccc1)NC(=O)CN1CCOCC1)C(=O)N[C@@H](Cc1ccccc1)C(=O)N[C@@H](CC(C)C)C(=O)[C@@]1(C)CO1` [Carfilzomib (PR-171)], the fractional viability reads like this: (2uM) 0.0962; (10uM) 0.146.

Source of the values: the supplement of paper PMC5919970.
